# Assay results as given in ChEMBL document CHEMBL3988442, “University of Dundee, Small-Polar-MMV Screening Library” (2021).
# Screen size: about 66,000 compounds; about 960 (1.5%) showed an effect of 50% or more. For the sample, strong results were picked, then their nearest neighbours and some compounds at random.
# System: Trypanosoma brucei
# Test: Trypanosoma brucei 72 hour study
# Format: functional, organism-based
# Design: scale not given: in the data most compounds retested in dose-response had high values
structure (smiles),measurement,setting,value
CO[C@@H]1CC[C@H]2[C@H]1OCCN2Cc1ccc(F)c(F)c1.O=C(O)C(F)(F)F,Percent Effect,"30.3 µM, […]",-7.78%
CC(C)NC(=O)N1CCOC2(CCCN(c3ncccc3F)C2)C1.O=C(O)C(F)(F)F (centres undefined),Percent Effect,"30.3 µM, […]",-41.85%
O=C(O)C(F)(F)F.c1cnc(N2CCO[C@H]3CN(CC4CCOC4)C[C@H]32)cn1 (some centres undefined),Percent Effect,"30.3 µM, […]",-89.28%
Cn1ncc2c1CCCC2NCc1cccc(OC2CCCC2)c1 (centres undefined),Percent Effect,"30.3 µM, […]",65.11%
COCCNC(=O)c1cc2c(s1)CCN2C(=O)c1ccccc1,Percent Effect,"30 µM, 30.03 µM",61.44%
Cc1cc(C)c(CNC(=O)NCc2ccc(F)c(C)c2)c(=O)[nH]1,Percent Effect,"30.3 µM, […]",-14.44%
Cc1cc(CN2CCC(CNS(=O)(=O)c3ccccc3F)CC2)c(C)o1,Percent Effect,"30.3 µM, […]",3.502%
CN(CCN1CCOCC1)C(=O)CCc1cccc(Cl)c1,Percent Effect,"30 µM, 30.03 µM",2.26%
Cc1ccc(CN2CCc3onc(C(=O)N4CCCC4)c3C2)o1.O=C(O)C(F)(F)F,Percent Effect,"30.3 µM, […]",0.525%
CC(C)Oc1cccc(-c2nc3c([nH]2)CCCNC3=O)c1,Percent Effect,"30 µM, 30.03 µM",-40%
Cn1cc(N2CC3(COCCN(Cc4nccs4)C3)OCC2=O)cn1.O=C(O)C(F)(F)F (centres undefined),Percent Effect,"30 µM, 30.03 µM",27.05%
CC(C)c1nn(C)cc1CNCc1cccnc1N(C)C.Cl,Percent Effect,"30 µM, 30.03 µM",-46.74%
Cc1oc(-c2cc(F)cc(F)c2)nc1CN1C[C@@H](C)NC[C@@H]1C,Percent Effect,"30.3 µM, […]",16.81%
O=C(O)C(F)(F)F.O=C(O)C(F)(F)F.O=C1COC2(CCN(Cc3cccs3)CC2)CN1c1cccnc1,Percent Effect,"30 µM, 30.03 µM",-14.7%
Cl.c1ccc(CCNc2cccc(C3CCCNC3)n2)cc1 (centres undefined),Percent Effect,"30.3 µM, […]",66.04%
CCCN(CCC)c1ncc(S(=O)(=O)c2cccc(C)c2)c(N)n1,Percent Effect,"30.3 µM, […]",1.054%
CCCc1cc(C(=O)N2C[C@H](O)[C@@H](N3CCCC3)C2)ccn1,Percent Effect,"30.3 µM, […]",-5.682%
COc1cc(N2C[C@@H]3COC[C@]3(COCc3ccncc3)C2)ncn1.O=C(O)C(F)(F)F.O=C(O)C(F)(F)F,Percent Effect,"30 µM, 30.03 µM",-12.8%
COc1ccccc1CN1CCN(CCN2CCOC2=O)CC1,Percent Effect,"30 µM, 30.03 µM",-64.53%
Cc1ccoc1-c1nnc(CNC2CCCN(c3cccnn3)C2)o1 (centres undefined),Percent Effect,"30.3 µM, […]",3.988%
CC1(C)CC(N(Cc2cccnc2)Cc2cccnc2)CC(C)(C)N1.O=C(O)CC(O)(CC(=O)O)C(=O)O,Percent Effect,"30.3 µM, […]",13.11%
Cc1ccsc1CN(Cc1cccnc1)C1CC(C)(C)NC(C)(C)C1.O=C(O)CC(O)(CC(=O)O)C(=O)O,Percent Effect,"30.3 µM, […]",61.32%
Cc1nc(NC(=O)C2CCCN(C(N)=O)C2)sc1-c1ccccc1 (centres undefined),Percent Effect,"30 µM, 30.03 µM",57.12%
CCOC(=O)C1CCCN(Cc2c[nH]nc2-c2cc3ccccc3o2)C1 (centres undefined),Percent Effect,"30.3 µM, […]",15.89%
Cn1nc(C(=O)N2CCOCC2)c2c1CN(CC1CC1)C2.O=C(O)C(F)(F)F.O=C(O)C(F)(F)F,Percent Effect,"30.3 µM, […]",-90.45%
Cc1ccc(CN2CCOC3(CCCN(c4cccc(F)c4)C3)C2)o1.O=C(O)C(F)(F)F.O=C(O)C(F)(F)F (centres undefined),Percent Effect,"30.3 µM, […]",98.9%
Cc1nn(C)c2nc(-c3ccccn3)nc(NC[C@@H]3CCCO3)c12,Percent Effect,"30 µM, 30.03 µM",-82.13%
CN1CC[C@]2(CN(CC3CCOC3)C[C@H]2c2ccccc2)C1=O.O=C(O)C(F)(F)F (some centres undefined),Percent Effect,"30.3 µM, […]",-23.92%
O=C(O)C(F)(F)F.O=C1C[C@H]2[C@@H](CCN2C(=O)Cc2cccs2)N1Cc1ccncc1,Percent Effect,"30.3 µM, […]",-0.2658%
O=C(CC1CC1)N1CC[C@H]2[C@@H]1CCC(=O)N2Cc1ccncc1.O=C(O)C(F)(F)F,Percent Effect,"30 µM, 30.03 µM",-15.55%
CCOCC1CN(Cc2nccs2)Cc2nn(CC3CC3)cc21.O=C(O)C(F)(F)F (centres undefined),Percent Effect,"30 µM, 30.03 µM",-7.531%
CNC(=O)c1ccc(C2CCCN(C(=O)c3sc(C)nc3C)C2)nc1 (centres undefined),Percent Effect,"30.3 µM, […]",-1.908%
COCCN1CCC2(CCCN(Cc3ccoc3)C2)C1=O.O=C(O)C(F)(F)F (centres undefined),Percent Effect,"30.3 µM, […]",-22.78%
CCC1CN(C)c2ccccc2CN1C(=O)CCn1cncn1 (centres undefined),Percent Effect,"30 µM, 30.03 µM",12.6%
Cc1nc(CN2C(=O)C[C@@H]3[C@@H]2CCN3S(C)(=O)=O)cs1,Percent Effect,"30 µM, 30.03 µM",-13.69%
CN(Cc1cccnc1)C1COC2(CCN(Cc3nccs3)CC2)C1.O=C(O)C(F)(F)F.O=C(O)C(F)(F)F.O=C(O)C(F)(F)F (centres undefined),Percent Effect,"30.3 µM, […]",-7.601%
Cl.OC1(Cn2ccc3ncccc32)CCN(Cc2ccccc2F)CC1,Percent Effect,"30.3 µM, […]",12.85%
Cl.c1cc(CC2CCCNC2)nc(NCCc2cnccn2)c1 (centres undefined),Percent Effect,"30.3 µM, […]",-1.325%
O=C1CN(C(=O)c2ccc(Cl)cc2)CC(O)CN1Cc1cccs1 (centres undefined),Percent Effect,"30.3 µM, […]",99.92%
Oc1cc(CNCCCN2CCCC2)nc2ccc(F)cc12,Percent Effect,"30 µM, 30.03 µM",-52.8%
COc1cccc(Cn2c(C3CCNCC3)cc3cccnc32)c1.Cl,Percent Effect,"30.3 µM, […]",94.63%
Cn1cc(CN2CCC(F)(F)C3(CCN(c4ncc(F)cn4)C3)C2)cn1.O=C(O)C(F)(F)F (centres undefined),Percent Effect,"30.3 µM, […]",-7.399%
O=C(CCc1ccco1)N1CCCC(n2cccn2)C1 (centres undefined),Percent Effect,"30.3 µM, […]",12.32%
COc1ccc2c(c1)CN(c1nc(C)cc(C)n1)CC2,Percent Effect,"30.3 µM, […]",100.3%
CCNC(=O)[C@@H]1C[C@H](N)CN1Cc1ccc(-c2cc[nH]n2)o1,Percent Effect,"30.3 µM, […]",-17.36%
O=C(c1cc(-c2ccn(CC3CC3)n2)n2ccccc12)N1CCOCC1,Percent Effect,"30.3 µM, […]",100.3%
COc1ccc2c(c1)nc1n2[C@@H](CNC(=O)c2cccnc2)COC1,Percent Effect,"30.3 µM, […]",-10.65%
Cn1c(CN2CCN(CC3CCCO3)CC2)nc2ccccc21 (centres undefined),Percent Effect,"30.3 µM, […]",-39.6%
CC1N(c2cnn(C)c2)C(=O)COC12CCN(c1ncccn1)CC2.O=C(O)C(F)(F)F (centres undefined),Percent Effect,"30.3 µM, […]",-2.456%
O=C(c1cc2cc(I)ccc2[nH]1)N1CCC(Nc2cccnn2)CC1,Percent Effect,"30.3 µM, […]",85.16%
Cc1ccc(CN(C)C(=O)c2cnsn2)cc1,Percent Effect,"30 µM, 30.03 µM",-21.68%
COc1cc(OC)c(C2Nc3cc(Cl)ccc3C3=NCCN32)cc1OC (centres undefined),Percent Effect,"30 µM, 30.03 µM",4.882%
Cn1cc(C2CCCN2C(=O)c2cnc(C3CC3)s2)cn1 (centres undefined),Percent Effect,"30 µM, 30.03 µM",-42.9%
CCc1cc(N2C[C@H](C3CC3)[C@@H](N)C2)nc(N2CCCC2)n1,Percent Effect,"30 µM, 30.03 µM",72.1%
CC(C)CNc1cc(-c2c[nH]nc2C2CCN(C(=O)C3CC3)C2)ccn1 (centres undefined),Percent Effect,"30.3 µM, […]",100.1%
Cc1ccc(C(=O)N2C[C@@H]3CN(c4ncccn4)C[C@@H]3C2)cc1,Percent Effect,"30.3 µM, […]",-8.111%
Cc1ccc(-c2nc(CNC(C)CCO)[nH]c2-c2ccccn2)cc1 (centres undefined),Percent Effect,"30 µM, 30.03 µM",-54.5%
CC(C)Oc1cc(N2CC[C@H](CO)[C@@H](O)C2)nc(N)n1,Percent Effect,"30 µM, 30.03 µM",-21.24%
O=C(Cn1ccc2ccccc21)Nc1cc(N2CCCC2)ncn1,Percent Effect,"30.3 µM, […]",1.206%
Br.O=C(CN(C1=NCCCC1)c1ccccc1)c1ccccc1,Percent Effect,"30 µM, 30.03 µM",-30.63%
Cc1cc(-c2cnc(NCc3cccnc3)nc2C(C)(C)C)on1,Percent Effect,"30 µM, 30.03 µM",25.28%
CNS(=O)(=O)Cc1ccc(CNC(=O)c2ccccn2)cc1,Percent Effect,"30.3 µM, […]",-17.29%
same,Percent Effect,"10 mM, 10 mM as filed; unlikely as a test dose",-30.84%
Cl.O=C(c1ccccc1F)N1CC2(CCNCC2)c2cc(Cl)ccc21,Percent Effect,"30.3 µM, […]",-26.55%
Cc1ccsc1C(=O)N1CCC2(CC(C(=O)N(C)C(C)C)=NO2)C1 (centres undefined),Percent Effect,"30 µM, 30.03 µM",-54.71%
CC[C@H](C)[C@H](N)C(=O)N1CC(=O)c2sc(Nc3ccc(F)cc3)nc2C1,Percent Effect,"30.3 µM, […]",54.3%
Cc1ccc(CN2C[C@@H]3COC[C@@H](CC(=O)N4CCOCC4)[C@@H]3C2)s1.O=C(O)C(F)(F)F,Percent Effect,"30 µM, 30.03 µM",-11.98%
CO[C@H]1CN(C(C)C)C[C@@H]1NC(=O)Nc1cccc(SC)c1,Percent Effect,"30 µM, 30.03 µM",-47.34%
Cc1ccccc1SC1CCN(C(=O)C2CNCC(=O)N2)CC1 (centres undefined),Percent Effect,"30.3 µM, […]",6.741%
COc1ccc(CN2CCC[C@H]2c2nc(-c3cncnc3N)no2)cc1,Percent Effect,"30.3 µM, […]",-48.86%
COc1cccc(-c2cnc(C3CCNCC3)cn2)c1,Percent Effect,"30.3 µM, […]",-29.22%
CC(=O)N1CCN(Cc2ccc(F)cc2)CC2(CC(=O)N(C)C2)C1.O=C(O)C(F)(F)F (centres undefined),Percent Effect,"30.3 µM, […]",-72.99%
CSCC[C@@H](CO)Nc1ccc(-c2nc(-c3ccccc3C)no2)cn1,Percent Effect,"30.3 µM, […]",99.8%
CNC(=O)[C@@H]1CCO[C@@H]2CCN(Cc3ccsc3)C[C@H]21.O=C(O)C(F)(F)F,Percent Effect,"30.3 µM, […]",-300.6%
COc1ccc(CN2CCn3c(C(=O)N(C)C)cnc3C2)cc1.O=C(O)C(F)(F)F,Percent Effect,"30.3 µM, […]",-109.7%
O=C(c1cc2ccccc2[nH]1)N1CCC(Nc2cccnn2)CC1,Percent Effect,"30.3 µM, […]",-25.8%
Cn1cnnc1S(=O)(=O)C1CCN(S(=O)(=O)c2ccccc2F)CC1,Percent Effect,"30 µM, 30.03 µM",-32%
CC(C)CN1CCC(NC(=O)c2ccc(F)cc2I)CC1,Percent Effect,"30 µM, 30.03 µM",77.98%
O=C1NCC2(CCCN(Cc3ccc(Cl)s3)C2)Oc2ccccc21 (centres undefined),Percent Effect,"30 µM, 30.03 µM",12.52%
O=C(O)C(F)(F)F.O=C(c1ccc(F)cc1)N1CCC2(CC1)CC(N1CCOCC1)C2,Percent Effect,"30.3 µM, […]",-59.01%
Cc1ccc(C2COCCN2C(=O)c2ccc(N(C)C)cc2)o1 (centres undefined),Percent Effect,"30 µM, 30.03 µM",5.525%
CN(C)C(=O)[C@]12CCCN(CC3CC3)C[C@H]1CN(c1ccccn1)C2.O=C(O)C(F)(F)F.O=C(O)C(F)(F)F,Percent Effect,"30.3 µM, […]",0.08001%
O=C(O)C(F)(F)F.O=S(=O)(c1cccs1)N1CCCC2(COCCN(c3cccnc3)C2)C1 (centres undefined),Percent Effect,"30.3 µM, […]",53.4%
CCCN1CCC(Nc2cc(-c3ccccc3)ccc2OC)CC1,Percent Effect,"30.3 µM, […]",57.37%
O=C(O)CC(O)(CC(=O)O)C(=O)O.OCCN(Cc1ccncc1)CC1(c2ccc(Cl)cc2)CCCC1,Percent Effect,"30.3 µM, […]",12.41%
O=C(O)C(F)(F)F.O=C(O)C(F)(F)F.O=C1NC2(CCN(Cc3ccc(F)cc3)CC2)CC1c1ccncc1 (centres undefined),Percent Effect,"30 µM, 30.03 µM",28.32%
CCC(=O)N1CCC2(CC1)CC(CC(=O)N(C)C)c1ccc(F)cc12 (centres undefined),Percent Effect,"30.3 µM, […]",-4.762%
CC1=C[C@@H](CN2CCOCC2)[C@H](C(C)C)C[C@H]1Cc1nnc(C)o1,Percent Effect,"30 µM, 30.03 µM",60.87%
COc1cc(N2CC[C@@H]3O[C@H](C(=O)N(C)C)C[C@@H]32)ncn1.O=C(O)C(F)(F)F,Percent Effect,"30.3 µM, […]",-9.278%
CCN1CCN2CCCN(S(=O)(=O)c3cccc(F)c3)C2C1=O (centres undefined),Percent Effect,"30.3 µM, […]",65.65%
CC(C)(C)OC(=O)NCCc1csc(N2CCCC2)n1,Percent Effect,"30 µM, 30.03 µM",63.65%
COCCNC(=O)[C@H]1C[C@@H]2CCN(c3ccccc3)C[C@H]2O1.O=C(O)C(F)(F)F,Percent Effect,"30.3 µM, […]",-28.03%
CCN1CCn2c(C)cnc2C12CCN(C(=O)NC)CC2.O=C(O)C(F)(F)F,Percent Effect,"30.3 µM, […]",-20.19%
CN(C)C(=O)N1CCC2(CC1)CCN(Cc1ccccn1)C2=O.O=C(O)C(F)(F)F,Percent Effect,"30 µM, 30.03 µM",7.411%
